# Data from the supplement of paper PMC11732987, “Enantioselective OTUD7B fragment discovery through chemoproteomics screening and high-throughput optimisation” (Communications Chemistry, 2025).
# Unmarked numbers belong to inactive results.
# Key:
# Test in all cases: log2 ratio of Biotin-Ahx-Ub-VS probe labelling (fragment/DMSO); higher = less target engagement (more negative = stronger competition), active = hit call of the paper (q ≤ 0.05, log2 ratio ≤ -1)
# Details in all cases: compound concentration: 200 uM; treatment time: 3 h
# [1] = biological target: T1, USP19 (UniProt O94966)
# T1 sequence (whole entry): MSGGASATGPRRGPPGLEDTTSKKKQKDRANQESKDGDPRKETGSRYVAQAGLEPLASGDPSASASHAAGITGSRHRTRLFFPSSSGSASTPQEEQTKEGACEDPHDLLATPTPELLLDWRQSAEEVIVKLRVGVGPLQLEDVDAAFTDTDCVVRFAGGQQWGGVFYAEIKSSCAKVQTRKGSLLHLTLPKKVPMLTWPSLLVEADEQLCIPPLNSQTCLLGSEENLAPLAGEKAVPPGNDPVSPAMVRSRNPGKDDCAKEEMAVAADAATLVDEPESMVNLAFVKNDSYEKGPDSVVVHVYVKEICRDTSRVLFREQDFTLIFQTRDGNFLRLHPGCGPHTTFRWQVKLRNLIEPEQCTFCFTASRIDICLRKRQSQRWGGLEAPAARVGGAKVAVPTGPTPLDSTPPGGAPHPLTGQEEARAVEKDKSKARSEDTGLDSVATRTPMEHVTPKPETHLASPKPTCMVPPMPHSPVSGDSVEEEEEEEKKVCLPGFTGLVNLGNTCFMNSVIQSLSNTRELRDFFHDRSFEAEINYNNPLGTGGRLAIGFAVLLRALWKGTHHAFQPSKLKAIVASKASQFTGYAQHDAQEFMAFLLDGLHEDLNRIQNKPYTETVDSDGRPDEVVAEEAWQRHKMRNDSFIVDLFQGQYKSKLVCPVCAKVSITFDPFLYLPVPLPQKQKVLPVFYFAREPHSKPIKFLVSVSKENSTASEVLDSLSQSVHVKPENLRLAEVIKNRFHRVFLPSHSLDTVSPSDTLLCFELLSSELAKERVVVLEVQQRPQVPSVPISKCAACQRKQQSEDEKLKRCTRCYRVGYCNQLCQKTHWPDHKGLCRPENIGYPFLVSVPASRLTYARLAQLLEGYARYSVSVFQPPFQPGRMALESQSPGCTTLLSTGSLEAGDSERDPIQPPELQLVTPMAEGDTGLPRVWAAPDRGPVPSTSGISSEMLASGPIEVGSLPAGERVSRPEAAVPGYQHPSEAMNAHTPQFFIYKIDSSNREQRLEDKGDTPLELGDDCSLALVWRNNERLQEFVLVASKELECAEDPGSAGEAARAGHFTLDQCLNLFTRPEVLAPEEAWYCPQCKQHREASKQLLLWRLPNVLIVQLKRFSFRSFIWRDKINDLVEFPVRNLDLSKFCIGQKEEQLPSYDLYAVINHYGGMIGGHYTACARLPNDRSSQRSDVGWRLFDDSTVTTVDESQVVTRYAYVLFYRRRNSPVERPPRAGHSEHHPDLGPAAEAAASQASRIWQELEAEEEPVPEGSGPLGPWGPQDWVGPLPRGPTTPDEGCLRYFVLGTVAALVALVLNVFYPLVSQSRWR
# How it was run: (§1)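 Average log2 ratios of fragment over vehicle were obtained by unpaired t-test from global-median-normalised Spectronaut label-free quantities. Proteins with ≥2 unique peptides were included. HEK293T lysate (495 µg per sample) was treated in triplicate with fragment at 200 µM or vehicle for 3 h, then with Biotin-Ahx-Ub-VS at 0.5 µM final for 1 h, and labelled DUBs were NeutrAvidin-enriched and run by diaPASEF LC-MS/MS.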
# [2] = biological target: T2, USP22 (UniProt Q9UPT9)
# T2 sequence (whole entry): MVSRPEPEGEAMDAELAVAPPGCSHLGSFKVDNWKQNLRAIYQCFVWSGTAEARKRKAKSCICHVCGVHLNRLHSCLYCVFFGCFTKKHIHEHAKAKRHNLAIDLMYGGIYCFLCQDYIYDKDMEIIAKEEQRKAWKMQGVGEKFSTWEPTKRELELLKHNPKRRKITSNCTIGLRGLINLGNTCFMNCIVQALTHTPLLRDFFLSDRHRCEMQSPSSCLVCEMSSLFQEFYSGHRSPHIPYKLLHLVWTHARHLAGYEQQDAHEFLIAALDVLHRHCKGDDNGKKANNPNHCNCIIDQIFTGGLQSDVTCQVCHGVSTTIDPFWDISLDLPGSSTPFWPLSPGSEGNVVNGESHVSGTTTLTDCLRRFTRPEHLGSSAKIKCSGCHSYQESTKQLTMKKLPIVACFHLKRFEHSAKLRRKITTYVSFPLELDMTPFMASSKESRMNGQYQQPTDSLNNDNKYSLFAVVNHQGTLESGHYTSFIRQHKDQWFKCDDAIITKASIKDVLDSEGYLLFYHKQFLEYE
# How it was run: as §1
# [3] = biological target: USP24 (UniProt Q9UPU5)
# USP24, sequence (Q9UPU5 whole entry): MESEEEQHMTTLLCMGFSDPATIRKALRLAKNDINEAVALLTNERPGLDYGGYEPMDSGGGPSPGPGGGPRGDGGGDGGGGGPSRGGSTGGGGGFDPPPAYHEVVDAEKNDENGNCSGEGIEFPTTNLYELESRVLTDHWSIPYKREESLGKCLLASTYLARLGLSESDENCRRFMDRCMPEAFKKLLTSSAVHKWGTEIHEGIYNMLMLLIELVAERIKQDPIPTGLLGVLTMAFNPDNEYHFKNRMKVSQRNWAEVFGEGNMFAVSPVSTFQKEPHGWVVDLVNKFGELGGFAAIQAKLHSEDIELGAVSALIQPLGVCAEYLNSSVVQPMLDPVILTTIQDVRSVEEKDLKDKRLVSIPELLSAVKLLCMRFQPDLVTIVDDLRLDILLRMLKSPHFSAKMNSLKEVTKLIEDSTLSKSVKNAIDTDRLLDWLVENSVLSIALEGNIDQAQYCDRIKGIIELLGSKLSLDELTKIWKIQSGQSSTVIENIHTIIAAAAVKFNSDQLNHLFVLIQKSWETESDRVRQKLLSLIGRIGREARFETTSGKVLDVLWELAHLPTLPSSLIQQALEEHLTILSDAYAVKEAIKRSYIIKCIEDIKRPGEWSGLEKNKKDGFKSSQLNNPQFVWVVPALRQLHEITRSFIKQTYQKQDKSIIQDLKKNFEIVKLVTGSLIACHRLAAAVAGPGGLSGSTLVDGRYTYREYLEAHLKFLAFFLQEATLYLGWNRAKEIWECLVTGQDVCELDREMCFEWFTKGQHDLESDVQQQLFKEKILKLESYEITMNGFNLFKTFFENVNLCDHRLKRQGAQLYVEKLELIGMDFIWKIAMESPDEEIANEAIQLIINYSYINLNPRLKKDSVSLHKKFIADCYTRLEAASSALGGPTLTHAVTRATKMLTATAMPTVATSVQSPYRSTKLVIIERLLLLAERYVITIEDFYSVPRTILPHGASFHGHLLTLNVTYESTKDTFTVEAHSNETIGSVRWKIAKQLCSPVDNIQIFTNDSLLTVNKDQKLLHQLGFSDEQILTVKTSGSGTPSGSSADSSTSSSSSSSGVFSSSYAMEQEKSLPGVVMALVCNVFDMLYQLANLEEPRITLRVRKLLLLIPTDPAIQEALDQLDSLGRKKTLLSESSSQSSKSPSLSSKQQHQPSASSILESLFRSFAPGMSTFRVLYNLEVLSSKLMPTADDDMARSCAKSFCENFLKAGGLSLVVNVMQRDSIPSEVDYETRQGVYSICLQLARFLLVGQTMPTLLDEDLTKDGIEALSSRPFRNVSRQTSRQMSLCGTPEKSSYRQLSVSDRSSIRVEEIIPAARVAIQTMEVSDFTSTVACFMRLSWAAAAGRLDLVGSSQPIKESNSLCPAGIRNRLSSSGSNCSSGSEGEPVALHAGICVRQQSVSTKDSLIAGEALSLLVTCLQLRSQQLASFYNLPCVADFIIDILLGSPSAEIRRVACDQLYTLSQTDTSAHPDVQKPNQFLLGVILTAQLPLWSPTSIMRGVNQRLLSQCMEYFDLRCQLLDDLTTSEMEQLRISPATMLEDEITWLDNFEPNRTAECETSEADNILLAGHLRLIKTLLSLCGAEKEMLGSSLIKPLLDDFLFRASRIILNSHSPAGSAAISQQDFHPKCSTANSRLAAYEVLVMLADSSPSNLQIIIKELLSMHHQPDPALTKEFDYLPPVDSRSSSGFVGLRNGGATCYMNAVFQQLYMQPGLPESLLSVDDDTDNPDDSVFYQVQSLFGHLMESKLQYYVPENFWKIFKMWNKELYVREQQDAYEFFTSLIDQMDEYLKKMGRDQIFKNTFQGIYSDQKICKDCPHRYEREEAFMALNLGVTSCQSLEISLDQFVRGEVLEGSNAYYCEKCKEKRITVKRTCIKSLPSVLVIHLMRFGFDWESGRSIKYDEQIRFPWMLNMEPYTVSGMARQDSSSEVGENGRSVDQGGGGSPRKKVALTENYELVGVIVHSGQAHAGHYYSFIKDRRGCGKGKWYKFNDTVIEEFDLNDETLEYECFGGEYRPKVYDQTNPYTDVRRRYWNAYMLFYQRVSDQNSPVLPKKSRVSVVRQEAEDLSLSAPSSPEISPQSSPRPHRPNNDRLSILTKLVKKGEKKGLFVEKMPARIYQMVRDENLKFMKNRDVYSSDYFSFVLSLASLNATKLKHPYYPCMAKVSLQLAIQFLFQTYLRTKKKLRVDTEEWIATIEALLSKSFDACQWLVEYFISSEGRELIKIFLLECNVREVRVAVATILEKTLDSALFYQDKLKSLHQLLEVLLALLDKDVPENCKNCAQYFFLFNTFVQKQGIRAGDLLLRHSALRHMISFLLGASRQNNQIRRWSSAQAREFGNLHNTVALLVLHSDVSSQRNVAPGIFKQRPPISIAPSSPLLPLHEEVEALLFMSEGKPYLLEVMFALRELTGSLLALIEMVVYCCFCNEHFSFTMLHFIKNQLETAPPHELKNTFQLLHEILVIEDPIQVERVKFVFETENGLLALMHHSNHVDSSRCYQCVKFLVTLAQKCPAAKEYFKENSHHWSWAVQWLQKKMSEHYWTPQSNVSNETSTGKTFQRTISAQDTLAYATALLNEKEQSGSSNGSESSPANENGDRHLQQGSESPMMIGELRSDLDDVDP
# How it was run: as §1
# [4] = biological target: T3, USP25 (UniProt Q9UHP3)
# T3 sequence (whole entry): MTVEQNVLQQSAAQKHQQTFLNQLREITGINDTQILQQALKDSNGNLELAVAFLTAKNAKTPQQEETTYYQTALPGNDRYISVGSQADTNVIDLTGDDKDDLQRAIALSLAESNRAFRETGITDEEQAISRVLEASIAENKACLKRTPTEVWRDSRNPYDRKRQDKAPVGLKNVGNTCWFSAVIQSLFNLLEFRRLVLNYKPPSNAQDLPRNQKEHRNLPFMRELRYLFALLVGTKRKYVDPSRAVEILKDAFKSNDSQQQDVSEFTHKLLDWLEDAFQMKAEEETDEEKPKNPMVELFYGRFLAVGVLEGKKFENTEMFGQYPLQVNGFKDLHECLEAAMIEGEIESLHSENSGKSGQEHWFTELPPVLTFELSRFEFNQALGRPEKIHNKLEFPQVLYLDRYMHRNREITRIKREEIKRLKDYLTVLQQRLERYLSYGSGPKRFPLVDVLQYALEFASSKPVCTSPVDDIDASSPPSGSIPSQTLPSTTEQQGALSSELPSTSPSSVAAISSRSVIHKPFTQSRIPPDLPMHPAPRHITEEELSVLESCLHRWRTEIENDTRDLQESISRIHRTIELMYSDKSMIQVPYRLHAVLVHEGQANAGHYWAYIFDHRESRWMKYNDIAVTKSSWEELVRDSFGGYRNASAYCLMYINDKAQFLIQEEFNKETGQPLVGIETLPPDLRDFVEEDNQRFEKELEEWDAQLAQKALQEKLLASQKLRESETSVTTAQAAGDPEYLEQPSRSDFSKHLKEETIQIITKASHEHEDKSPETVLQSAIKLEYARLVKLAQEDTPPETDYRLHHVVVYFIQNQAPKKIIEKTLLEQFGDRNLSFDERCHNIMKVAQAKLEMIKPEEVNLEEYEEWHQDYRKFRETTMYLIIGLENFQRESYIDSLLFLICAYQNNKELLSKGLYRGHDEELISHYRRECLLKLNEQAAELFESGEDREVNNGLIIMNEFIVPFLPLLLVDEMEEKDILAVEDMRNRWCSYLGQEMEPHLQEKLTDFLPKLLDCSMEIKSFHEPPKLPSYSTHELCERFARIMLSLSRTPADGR
# How it was run: as §1
# [5] = biological target: T4, USP28 (UniProt Q96RU2)
# T4 sequence (whole entry): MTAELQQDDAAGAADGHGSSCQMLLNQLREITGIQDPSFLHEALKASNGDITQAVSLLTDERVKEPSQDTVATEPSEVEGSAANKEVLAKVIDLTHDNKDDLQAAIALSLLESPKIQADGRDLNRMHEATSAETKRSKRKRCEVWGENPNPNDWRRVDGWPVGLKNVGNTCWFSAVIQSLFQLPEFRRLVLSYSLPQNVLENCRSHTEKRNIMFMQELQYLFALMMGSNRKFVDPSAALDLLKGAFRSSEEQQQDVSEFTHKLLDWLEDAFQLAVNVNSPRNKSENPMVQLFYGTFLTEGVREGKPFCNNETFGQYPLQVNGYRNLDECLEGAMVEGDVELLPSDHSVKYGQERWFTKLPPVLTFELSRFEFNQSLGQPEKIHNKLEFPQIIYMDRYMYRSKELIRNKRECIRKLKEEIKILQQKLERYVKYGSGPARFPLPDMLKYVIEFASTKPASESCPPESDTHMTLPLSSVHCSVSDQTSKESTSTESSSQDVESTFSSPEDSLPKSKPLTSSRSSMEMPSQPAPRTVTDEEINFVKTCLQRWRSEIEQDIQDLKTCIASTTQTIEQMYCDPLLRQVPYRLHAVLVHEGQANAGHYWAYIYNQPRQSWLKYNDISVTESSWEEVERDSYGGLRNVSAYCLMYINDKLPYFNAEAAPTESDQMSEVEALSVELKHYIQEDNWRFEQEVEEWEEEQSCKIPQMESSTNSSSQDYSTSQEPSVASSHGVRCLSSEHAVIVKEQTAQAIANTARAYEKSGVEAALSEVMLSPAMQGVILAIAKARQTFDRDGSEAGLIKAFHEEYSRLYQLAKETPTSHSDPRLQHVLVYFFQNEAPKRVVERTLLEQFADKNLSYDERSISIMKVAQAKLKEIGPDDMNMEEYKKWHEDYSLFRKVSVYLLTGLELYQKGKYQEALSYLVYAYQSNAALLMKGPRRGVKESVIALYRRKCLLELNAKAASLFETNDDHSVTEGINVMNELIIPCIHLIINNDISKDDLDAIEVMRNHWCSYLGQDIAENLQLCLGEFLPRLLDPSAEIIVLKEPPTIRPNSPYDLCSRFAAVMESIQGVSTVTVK
# How it was run: as §1
compound,measurement,setting,value
COc1cc(Cl)c(C)cc1NC(=O)CCl,log2 ratio of Biotin-Ahx-Ub-VS probe labelling,[1],-0.357
same,log2 ratio of Biotin-Ahx-Ub-VS probe labelling,[2],-0.0389
same,log2 ratio of Biotin-Ahx-Ub-VS probe labelling,[3],-1.3 (active)
same,log2 ratio of Biotin-Ahx-Ub-VS probe labelling,[4],-0.839
same,log2 ratio of Biotin-Ahx-Ub-VS probe labelling,[5],-0.742
